About 64,000 (15%) of roughly 420,000 compounds were called active. About 27% were inconclusive and are not listed. A selection follows. A number with no mark means an inactive call. Calls come from the whole dose curve; as a rule, active = well fitted inhibition curve with a large enough effect; inconclusive = small, poorly fitted or top-dose-only effect; inactive = flat fitted curve, though single readings scatter.
Assay: qHTS for Inhibitors of human tyrosyl-DNA phosphodiesterase 1 (TDP1): qHTS in cells in absence of CPT; note: nearly all actives have a fitted effect of over 55% in size
Conditions: DT40 Tdp1-/- hTDP1 cells, no CPT, ATP luminescence, 48 h; activity change, negative = growth inhibition: at 46.2 µM (top of the series)
How it was run: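 Stably hTDP1-transfected Tdp1-null chicken DT40 cells were treated with library compounds minus camptothecin and grown for at least 48 hr at 37 °C, after which cellular ATP was quantified by luminescence.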
% is set by controls: 0 for no effect and ±100 for the full control effect; potency is the fitted concentration of half-maximal effect.

Row | Structure (SMILES) | activity change, negative = growth inhibition | Potency
1 | CCOC(=O)N1CCN(C(=O)c2ccc3c(c2)N(Cc2ccc(C)cc2)CCS3)CC1 | – | 23.1 µM (active)
2 | CN(C)c1nnnn1-c1ccc(Cl)cc1 | -1.87% | –
3 | COC(=O)Cn1nc(-c2ccccc2)c2cc(Cl)ccc21 | -29.8% | –
4 | CCOC(=O)C1CCCN(C(=O)c2ccc(N(C)C)cc2)CC1 (stereo not drawn) | -22.5% | –
5 | COc1ccc(NC(=O)C2(C)Cc3c(-c4ccc(C(N)=O)cc4)ccnc3O2)cc1 (stereo not drawn) | -13.6% | –
6 | COCCNC(=S)N1CCN(C)CC1 | 23.5% | –
7 | COc1ccc(-c2noc(CSc3nc4ccc(C)cc4[nH]3)n2)cc1 | – | 11.6 µM (active)
8 | CCOC(=O)C1CCN(Cc2nnc(-c3cccc(Br)c3)o2)CC1 | -4.65% | –
9 | Cc1ccc(NC(=O)C2CC2c2ccccc2)cc1 (stereo not drawn) | 2.36% | –
10 | Cc1ccc(CNC(=O)C2CCCN2S(=O)(=O)c2ccc3c(c2)C(C)(C)C(=O)N3C)cc1 (stereo not drawn) | -20.1% | –
11 | O/N=C(\C[n+]1ccccc1)c1ccc(Br)cc1 | 9.42% | –
12 | CCCCN(C)c1ccc([N+](=O)[O-])cc1 | -12.2% | –
13 | CC(C)Cn1c(SCC(=O)Nc2ccc(Cl)cc2F)nc(O)cc1=O | -20.6% | –
14 | COc1ccc2oc(=O)cc(-c3cc4ccccc4o3)c2c1 | -16.8% | –
15 | O=C(N/N=C/c1ccc(Cl)c(Cl)c1)c1ccc2nc[nH]c2c1 | – | 23.1 µM (active)
16 | NC(=O)Cn1nc([N+](=O)[O-])nc1Oc1ccc(Br)cc1 | 11.7% | –
17 | CCN(CC)CCN(C(=O)c1cc(Cl)sc1Cl)c1nc2cc3c(cc2s1)OCO3 | -28.6% | –
18 | COc1ccccc1CNC(=O)COc1ccc(C)nc1[N+](=O)[O-] | 0.843% | –
19 | COC(=O)COc1ccc2c(=O)c(Oc3ccccc3Br)coc2c1 | -6.82% | –
20 | CCOC(=O)/C=C/C(=O)OCC(=O)NC(c1ccccc1)c1ccccc1 | – | 8.2 µM (active)
21 | O=C(CCNS(=O)(=O)c1ccccc1C(F)(F)F)Nc1ccncc1 | 4.83% | –
22 | COC(=O)c1c(NC(=O)CCCC(=O)O)sc2c1CCCCC2 | 1.24% | –
23 | Cn1cc([N+](=O)[O-])c(C(=O)Nc2cnn(Cc3ccc(F)cc3)c2)n1 | -11.5% | –
24 | O=C(Cc1ccc(Br)cc1)N1CCN(c2ccccn2)CC1 | -23.2% | –
25 | CCOC(=O)C1C(c2ccc(O)cc2)NC(=O)NC1(O)C(F)(F)F (stereo not drawn) | 16.9% | –
26 | Cc1cccc(N=C2NC(=O)/C(=C/c3cn(C)c4ccccc34)S2)c1 | – | 16.4 µM (active)
27 | CCOC(=O)c1c(C)oc2cc(Br)c(OCC(N)=O)cc12 | 0.351% | –

Row | Structure (SMILES) | activity change, negative = growth inhibition | Potency
28 | O=C(Nc1ccc(N2C(=O)c3cccc4cccc(c34)C2=O)cc1)c1ccc(N2CCCCC2)c([N+](=O)[O-])c1 | – | 7.31 µM (active)
29 | O=C1CC(c2ccc(F)cc2F)c2cc3c(cc2N1)OCO3 (stereo not drawn) | -22.4% | –
30 | CN(C(=O)COC(=O)c1nc(Cl)ccc1Cl)C1CCS(=O)(=O)C1 (stereo not drawn) | 8.66% | –
31 | O=C(CCNC(=O)c1ccc([N+](=O)[O-])cc1)Nc1ccccc1N1CCOCC1 | 7.42% | –
32 | COc1cc2c(cc1CNC[C@H]1O[C@@H](n3cnc(C(N)=O)n3)[C@H](O)[C@@H]1O)OCO2 | -13.2% | –
33 | CN(C)/C=C(\C#N)C(=O)c1cccnc1Oc1ccc(F)cc1F | -1.4% | –
34 | COc1ccccc1CNCc1ccc(C(=O)O)s1 | 1.39% | –
35 | O=C(Nc1ccccc1)OCc1cc(-c2ccc(Cl)cc2)on1 | -8.65% | –
36 | C(=Nc1ccc(/C=C/c2ccnc3ccccc23)cc1)c1cc2c3c(c1)CCCN3CCC2 | – | 11.2 µM (active)
37 | COc1ccc(-c2nnn(CC(=O)N(CCO)C(C(=O)NC3CCCC3)c3ccc(F)cc3)n2)cc1 (stereo not drawn) | -22.1% | –
38 | C[C@@H](NC(=O)OC(C)(C)C)c1nnc(S(=O)(=O)Cc2ccccc2)o1 | – | 1.03 µM (active)
39 | CCCCC(CC)C(=O)Nc1ccc(Cl)cn1 (stereo not drawn) | 0.311% | –
40 | COc1cccc(Cn2c(=O)cnc3cncnc32)c1 | – | 0.731 µM (active)
41 | COc1ccc(CC(NC(C)=O)C(=O)NC2CCN(C(=O)c3ccc(Cl)cc3)CC2)cc1 (stereo not drawn) | -5.27% | –
42 | Cc1cccc(NC(=O)CSc2nnc(-c3ccco3)o2)c1 | – | inactive
43 | CCCCn1c(N)c(N(CCOC)C(=O)COc2c(C)cccc2C)c(=O)[nH]c1=O | -10.6% | –
44 | O=C(CNC(=O)c1ccccc1Br)NNC(=O)c1cccs1 | 3.7% | –
45 | CC(=O)c1ccc(N2CCN(C(=O)C3CCN(S(=O)(=O)c4ccc5c(c4)CC(C)N5C(=O)C4CC4)CC3)CC2)cc1 (stereo not drawn) | – | 4.11 µM (active)
46 | NS(=O)(=O)c1ccc(NC(=O)CSc2nnc3c(n2)[nH]c2ccccc23)cc1 | -0.0777% | –
47 | COCC(=O)N(C)C[C@H]1Oc2cc(Br)ccc2S(=O)(=O)N([C@H](C)CO)C[C@H]1C | -22.5% | –
48 | CCCC(=O)n1nc(NCc2ccc(OC)cc2)nc1NCc1ccc(OC)cc1 | -12% | –
49 | COCCCNC(=O)CN1CCN(Cc2ccccc2Cl)C1=O | -3.14% | –
50 | CN(O)C(=S)c1ccccc1 | – | 0.164 µM (active)
51 | CSc1ccccc1NC(=O)c1cc(Cl)sc1Cl | -11.3% | –
52 | CCOC(=O)c1c(C2CC2)csc1NC(=O)CSCc1c(C)noc1C | -27.5% | –
53 | CCOC(=O)c1c(NC(=O)C2CCN(S(=O)(=O)c3ccc(Cl)cc3)CC2)sc2c1CCCC2 | -25.2% | –

Source: PubChem BioAssay AID686978 (National Center for Advancing Translational Sciences (NCATS), 2013)
